ChEMBL document CHEMBL1157539, “Thousands of chemical starting points for antimalarial lead identification” (Nature, 2010)

System: Plasmodium falciparum
Assay: GSK_TCMDC: Inhibition of Plasmodium falciparum Dd2 in whole red blood cells, using parasite LDH activity as an index of growth. Test compounds present at 2uM
Format: functional

Row | Compound | Inhibition
1 | CCc1c(CCNCCc2cccc(CCNCCc3ccc(OC)c(OC)c3CC)c2)ccc(OC)c1OC.Cl | 67%
2 | CN1CCN(C(C(=O)NCc2cc(Cl)cc(Cl)c2)c2ccccc2-c2ccsc2)CC1 (stereo unspecified) | 80%
3 | CCOc1ccccc1C1C(C(=O)C(C)(C)C)N2c3ccc(Br)cc3C=CC2C12C(=O)c1ccccc1C2=O (stereo unspecified) | 94%
4 | COc1ccc(CN2CCCN(Cc3cccc(C(=O)Nc4ccc(C)c(F)c4)c3)CC2)cc1.O=C(O)C(F)(F)F | 10%

System: HepG2
Assay: GSK_TCMDC: Percent inhibition of human HepG2 cell line. Test compounds present at 10uM.
Format: functional

Row | Compound | Inhibition
5 | Cc1ccc(NC(=O)c2ccc(NCCCN3CC(C)CC(C)C3)c([N+](=O)[O-])c2)cc1F (stereo unspecified) | 18%
6 | COc1cccc2cc(C(=O)N[C@@H](CC(C)C)C(=O)N[C@H](/C=N/N3C(=O)CN(Cc4ccccc4)C3=O)CCc3ccccc3)oc12 | 14%
7 | Cc1cccc2sc(N(CCCn3ccnc3)C(=O)C=Cc3cccs3)nc12.Cl | 0%
8 | Cc1[nH]c2ccc(-c3ccc(N(C)C)cc3)cc2c(=O)c1Cl | 0%
9 | COc1cccc2cc(C(=O)N[C@@H](CC(C)C)C(=O)N[C@H](C=NN3CCCC3=O)Cc3ccccc3)oc12 | 5%
10 | CN(C)CCNC(=O)c1csc(Nc2ccc(Cl)c(Cl)c2)n1 | 4%
11 | O=C(N[C@H]1CCN(Cc2ccc(OCCN3CCNCC3)c(Cl)c2)C1)c1ccc(Cl)c(Cl)c1.O=C(O)C(F)(F)F | 50%
12 | Cc1cc(NC(=O)CCN2CCN(c3cccc(Cl)c3Cl)CC2)ccc1N1CCN(C(C)C)CC1.Cl | 82%
13 | CCOc1ccc(-c2nonc2NC(=O)c2cccc(Cl)c2)cc1OCC | 0%
14 | COc1ccc(CNCc2ccccc2)cc1-c1ccc(S(=O)(=O)NCCN2CCCC2)cc1.O=C(O)C(F)(F)F | 38%
15 | COc1ccc2c(c1)CC1CN(CCCCNC(=O)c3ccc(NC(=O)c4cc(Cl)cc(Cl)c4)cc3)CCN1C2 (stereo unspecified) | 7%
16 | CCOC(=O)N1CCC(NC(=O)c2ccc(C(C)(C)C)cc2OC)CC1 | 0%
17 | CCCCn1c(SC(C)C)nc2c(c1=O)C1(CCCCC1)Cc1ccccc1-2 | 1%
18 | Cl.N#Cc1ccc(NC(=O)c2ccc(Cc3ccc4c(c3)CCN(C3CCC3)CC4)cn2)cc1 | 66%
19 | O=C(NCCCCN1CCC(c2ccc(-c3ccco3)cc2)CC1)c1ccc(NC(=O)c2ccc(Cl)cc2)cc1 | 26%
20 | CN1CCN(c2ccnc3ccc(NC(=O)c4ccc(Cl)c(Cl)c4)cc23)CC1 | 4%

Row | Compound | Inhibition
21 | c1ccc2oc(-c3cc4ccncc4cc3OC3CCNCC3)cc2c1 | 11%
22 | CCN(CC)CCOc1ccc(C(O)(C#CC(O)(c2ccc(Br)cc2)c2ccc(OCCN(CC)CC)cc2)c2ccc(Br)cc2)cc1 (stereo unspecified) | 99%
23 | CCCc1cc(NCC)nc(Nc2ccc(C)cc2)n1 | 22%
24 | Clc1cc(Nc2ncnc3cc(C#C[C@H]4CCCN4)sc23)cc2nc(Cc3ccccc3)[nH]c12.O=C(O)C(F)(F)F | 29%
25 | Cc1ccc(NC(=O)c2cccc(C#N)c2)cc1-c1ccc(C(=O)Nc2ccncc2)cc1 | 38%
26 | Cc1nnc2c(NC(=O)NC3CCCC3)cc3cc(-c4ccc(CN(C)C)cc4)ccc3n12 | 100%
27 | CC1(C)OC[C@]2(C)[C@@H](CC[C@]3(C)C4=CC(=O)CCC4CC[C@@H]23)O1 (stereo partly specified) | 0%
28 | CN(Cc1ccc(NC(=O)CCC2CCN(C(=O)/C=C/c3ccc(Cl)c(Cl)c3)CC2)cc1)C1CCOCC1 | 10%
29 | c1ccc(-c2cc(NCCCn3ccnc3)nc(-c3cccnc3)n2)cc1 | 15%
30 | N#Cc1ccc(N[C@@H](CC2CCCCC2)C(=O)N[C@@H]2CCCc3ccccc32)c2ccccc12.O=C(O)C(F)(F)F | 12%
31 | Cc1cc(-c2ccc(CNC3Cc4ccccc4C3)cc2)ccc1S(=O)(=O)NCCN1CCCC1.O=C(O)C(F)(F)F | 99%
32 | O=C(/C=C/c1ccc(Cl)cc1)NCCCCCN1CCCN(C(=O)Nc2ccc(F)c(Cl)c2)CC1 | 29%
33 | CN(C)C1CCN(Cc2ccc(N3CCN(Cc4cccc5[nH]ccc45)CC3)nc2)CC1 | 11%
34 | CC(C)(C)c1ccc(CNC(=O)c2cc(CNC3CCNCC3)ccc2O)cc1 | 6%
35 | CCCCN(CCCC)CCOc1cc2c(cc1OC)CCN2C(=O)/C=C/c1ccccc1Cl.Cl | 13%
36 | CCCCCC(C)NC[C@@H](O)[C@H](Cc1ccccc1)NC(=O)c1cc(NCC)cc(N2CCCCS2(=O)=O)c1.Cl (stereo partly specified) | 3%
